# Compounds without any hit were thinned out: in the full panel of roughly 83,000, 20% have a hit.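 Treatment: one concentration, 48 hours, 96-well format. Scoring: percent growth, with anything below 10 considered active.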 A number with no mark means an inactive call. The source made the active and inactive calls.
# What was measured:
# Test in all cases: NCI-60 one-dose screen, 48 h (100 = growth as untreated, 0 = no growth, -100 = all killed)
# [1] = tested on: HCT-15 colon; conditions: 10 µM unless noted
# [2] = tested on: HT29 colon; conditions: 10 µM unless noted
# [3] = tested on: SNB-75 CNS; conditions: 10 µM unless noted
# [4] = tested on: SNB-19 CNS; conditions: 10 µM unless noted
# [5] = tested on: U251 CNS; conditions: 10 µM unless noted
# [6] = tested on: PC-3 prostate; conditions: 10 µM unless noted
# [7] = tested on: SK-MEL-5 melanoma; conditions: 10 µM unless noted
# [8] = tested on: UACC-62 melanoma; conditions: 10 µM unless noted
# [9] = tested on: LOX IMVI melanoma; conditions: 10 µM unless noted
# [10] = tested on: SK-MEL-28 melanoma; conditions: 10 µM unless noted
# [11] = tested on: SK-MEL-2 melanoma; conditions: 10 µM unless noted
# [12] = tested on: EKVX NSCLC; conditions: 10 µM unless noted
# [13] = tested on: SN12C renal; conditions: 10 µM unless noted
# [14] = tested on: UO-31 renal; conditions: 10 µM unless noted
# [15] = tested on: TK-10 renal; conditions: 10 µM unless noted
# [16] = tested on: ACHN renal; conditions: 10 µM unless noted
# [17] = tested on: A498 renal; conditions: 10 µM unless noted
# [18] = tested on: CCRF-CEM leukemia; conditions: 10 µM unless noted
# [19] = tested on: MOLT-4 leukemia; conditions: 10 µM unless noted
# [20] = tested on: CAKI-1 renal; conditions: 10 µM
Structure (SMILES),growth [1],growth [2],growth [3],growth [4],growth [5],growth [6],growth [7],growth [8],growth [9],growth [10],growth [11],growth [12],growth [13],growth [14],growth [15],growth [16],growth [17],growth [18],growth [19],growth [20]
Cc1cc(O)c(=O)cc2c1C[C@H]1CC(C)(C)/C=C/C[C@]3(C)Oc4cc(=O)c(O)cc(C)c4C[C@H]3C[C@H](O)[C@@]1(C)O2,18.5%,8.78% (active),23.9%,11.2%,3.83% (active),9.28% (active),-46.5% (active),-41% (active),6.81% (active),11.1%,-27.1% (active),3.91% (active),6.41% (active),-15.8% (active),-1.4% (active),-3.47% (active),-7.88% (active),4.82% (active),2.51% (active),
O=c1oc2ccc(-c3ccc(F)cc3F)cc2c(=O)n1-c1cccc(C(F)(F)F)c1,9.93% (active),91.3%,15.5%,9.99% (active),10.2%,6.82% (active),-72.4% (active),-6.07% (active),0.939% (active),23.4%,-12.5% (active),8.73% (active),1.14% (active),,15.4%,4.3% (active),-34.1% (active),22.6%,5.65% (active),-12.2% (active)
COc1ccc(N2C(=O)c3cc(OC)c(OC)cc3NC2SCc2ccccc2)cc1 (configuration not stated),96.1%,116%,112%,109%,108%,102%,97%,93.8%,94.8%,96.9%,99.6%,91.8%,102%,88.4%,129%,94.3%,,105%,88%,104%
CC(C)SC1=NC(=C(C(=N1)NC2=ClC=CC=C2)C#N)C3=CC=CC=C3,63%,80.5%,26.5%,69.5%,49.7%,78.2%,91.2%,84%,70%,87.7%,125%,84%,36.7%,,112%,23.4%,71.6%,63.4%,83.3%,64.5%
CC(=O)NC(C)(C)C(=O)N1CCC[C@H]1C(=O)NC(C)(C)C(=O)N[C@@H](C)C(=O)NC(C)(C)C(=O)NC(C)(C)C(=O)N[C@@H](CCC(N)=O)C(=O)NC(C)(C)C(=O)N[C@H](C(=O)NC(C)(C)C(=O)NCC(=O)N[C@@H](CC(C)C)C(=O)NC(C)(C)C(=O)N1CCC[C@H]1C(=O)N[C@H](C(=O)NC(C)(C)C(=O)NC(C)(C)C(=O)N[C@@H](CCC(N)=O)C(=O)N[C@@H](CCC(N)=O)C(=O)N[C@H](CO)Cc1ccccc1)C(C)C)C(C)C,98.8% [4.25 µM],27.4% [4.25 µM],18.6% [4.25 µM],19.1% [4.25 µM],21.8% [4.25 µM],14.9% [4.25 µM],-45.7% [4.25 µM] (active),35% [4.25 µM],18.6% [4.25 µM],32.1% [4.25 µM],0.326% [4.25 µM] (active),65% [4.25 µM],13.4% [4.25 µM],97.7% [4.25 µM],59.2% [4.25 µM],96.3% [4.25 µM],25% [4.25 µM],36.3% [4.25 µM],35.6% [4.25 µM],
O=C1c2c(O)cc(O)cc2O[C@@H](c2ccc(O)cc2)[C@@H]1c1c(O)cc(O)c2c(=O)cc(-c3ccc(O)c(O)c3)oc12,101%,101%,82.6%,112%,110%,96.1%,99.6%,89.5%,88.9%,99.1%,117%,91.9%,105%,97.3%,,85%,,114%,121%,
Cc1nn(-c2ccccc2)c2nc(CCl)[nH]c(=O)c12,90.6%,106%,93.9%,89.4%,101%,102%,98.7%,96.2%,2.09% (active),110%,105%,99.2%,95.7%,-86.3% (active),63.3%,90.3%,,,79.6%,99.6%
COc1ccc(Cn2cc3c(c2-c2ccccc2)CCCc2cnoc2-3)cc1[N+](=O)[O-],27.3%,40.8%,55.8%,75.6%,77.5%,69.5%,71.5%,52.1%,87.8%,76.9%,60.4%,78.9%,82.2%,,109%,87.1%,66.8%,52.6%,47%,50.5%
O=C(Nc1cccc(-c2nc(-c3ccc(NC(=O)c4cccnc4)cc3Cl)no2)c1)Nc1ccc(NC(=O)C2CC2)c(C(F)(F)F)c1,9.01% (active),-26.8% (active),-73.7% (active),-0.276% (active),-48% (active),-65.8% (active),-92.9% (active),-81.9% (active),-93.3% (active),-83.7% (active),-55% (active),-28% (active),-60.8% (active),17.8%,-20.4% (active),9.95% (active),,-16.3% (active),-39.7% (active),-72.7% (active)
CC1=CC(=O)CC(C)(C)[C@@]1(O)/C=C/C(C)=C\C(=O)O,-23.1% (active),-36.9% (active),-41.2% (active),-9.04% (active),-18.5% (active),-7.5% (active),-83% (active),-56.9% (active),-75.8% (active),-34.6% (active),-52.4% (active),-29.6% (active),-15.1% (active),-31.6% (active),-25.5% (active),-7.21% (active),-72.7% (active),0.0714% (active),-9.99% (active),
C/C(=N/Nc1nc(N/N=C(/C)c2ccc([N+](=O)[O-])cc2)nc(N2CCOCC2)n1)c1ccc([N+](=O)[O-])cc1,66.1%,80.6%,80.6%,63.1%,92.6%,76.6%,67.1%,85.3%,38.9%,83.8%,96.4%,68.1%,73.7%,80.8%,127%,66.1%,,61.6%,78.9%,77.9%
NS(=O)(=O)c1ccc(Nc2nc(N/N=C/c3ccc(F)cc3)nc(Nc3ccccc3)n2)cc1,79.3%,4.73% (active),96.4%,69.9%,11.9%,39.9%,38.1%,60.5%,60.6%,63.3%,-9.45% (active),62.7%,50.3%,,1.71% (active),80.8%,,20%,21.8%,56.8%
O=S(=O)(Nc1cc(Cl)cc(Cl)c1)c1ccc(-c2cnc(C3CC3)o2)cc1,30.9%,12.1%,-1.98% (active),42.9%,37.4%,27%,36.9%,39.1%,44.8%,69.9%,56.8%,43.9%,50.6%,,76.1%,53.3%,15.7%,17.2%,32.6%,11.8%
CCOC(=O)c1c(NC(=O)c2ccc(F)cc2F)sc2c1CCC(=O)C2,80.6%,103%,94.3%,67.2%,53.5%,93.7%,98.5%,83.4%,80.7%,112%,98.3%,97.7%,99%,83.8%,124%,95.6%,,98.2%,95.8%,80.1%

# — PubChem BioAssay (NCI)
